{"source": "PubChem BioAssay", "note": "Active and inactive are the calls of the source.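 Rule for the calls: active = Her2 level under about 52% in both replicate screens, with viability over 70% of control (limit read from the data); inconclusive = Her2 under the limit in one screen only, or viability under 70%; inactive = Her2 level above the set limit.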", "data": [{"test_system": "not listed separately", "experiment": "Her2 expression decrease, cell viability multiplex – SKBR3 breast tumor cells, AlphaScreen, ATP viability, primary screen (AID 461);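 for Her2 level: lower value means less Her2 protein in the cells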;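 for viability: percent of carrier control wells set as 100% viability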", "details": "SKBR3 Her2 protein level, 18-24 h, measured here: SKBR3 viability, ATP luminescence, at 10 µM", "units": {"viability": "%"}, "values": [{"smiles": "CCn1c(=O)cc(SCC(=O)Nc2cccnc2)c2ccccc21", "viability": 91.5}, {"smiles": "c1ccc2c(c1)CNc1ccccc1C2", "viability": 97.5}, {"smiles": "O=C(Nc1cccc(C(F)(F)F)c1)c1ccco1", "viability": 129}, {"smiles": "CCC(c1nnc(SCC(=O)NCC2CCCO2)n1Cc1ccccc1)N(C)C", "note": "(stereo not given)", "viability": 98.5}, {"smiles": "COC(=O)c1cc(Br)c(=O)n(-c2ccc(OC)cc2)c1", "viability": 96.5}, {"smiles": "COc1cccc(OCc2nc3ccccc3[nH]2)c1", "viability": 86.5}, {"smiles": "O=c1c2c(-c3ccccc3)csc2nc2n1CCC2", "viability": 81}, {"smiles": "COc1cccc(C(=O)CN2CCC(NC(=O)NC3CCCCC3)CC2)c1", "viability": 92}, {"smiles": "COc1ccc(OC)c(C(=O)COC(=O)c2cc(C)oc2C)c1", "viability": 112}, {"smiles": "O=C(Nc1ccccc1C(=O)N1CCN(c2ccccc2)CC1)c1ccco1", "viability": 96}, {"smiles": "Cc1ccc(C(c2nnnn2CCC(C)C)N2CCN(C)CC2)cc1", "note": "(stereo not given)", "viability": 90.5}, {"smiles": "COC(=O)C(C)Oc1ccc2c3c(c(=O)oc2c1)CCCCC3", "note": "(stereo not given)", "viability": 90}, {"smiles": "COc1ccccc1N1CCN(C(=O)c2ccc(S(=O)(=O)N3CCCCCC3)cc2)CC1", "viability": 89.5}, {"smiles": "COc1ccc(CCNC(=O)CC2COc3ccccc3O2)cc1OC", "note": "(stereo not given)", "viability": 102}, {"smiles": "Cc1cccc(-c2noc(CCC(=O)Nc3ccccc3)n2)c1", "viability": 106}, {"smiles": "C=CCn1c(=O)/c(=C/c2ccc(O)cc2)s/c1=C(/C#N)c1nnc2n1CCCCC2", "viability": 93.5}, {"smiles": "O=C(NCCCNC1CCCCC1)c1ccc(/C=N/O)nc1", "viability": 84}, {"smiles": "O=C(CSc1nnnn1-c1ccccc1)c1cc2ccccc2oc1=O", "viability": 95.5}, {"smiles": "Cc1ccc(Nc2nc(N)nc(CN3CCCCCC3)n2)cc1", "viability": 79.5}, {"smiles": "c1cncc(-c2nnc(-c3ccco3)o2)c1", "viability": 106}, {"smiles": "COc1ccc(OC)c(C2=NOC(C(=O)NCCN3CCOCC3)C2)c1", "note": "(stereo not given)", "viability": 107}, {"smiles": "C/C(=N\\O)C(C)/[N+]([O-])=C/c1nc(C)c(C)n1O", "note": "(stereo not given)", "viability": 95.5}, {"smiles": "COc1ccc(CNC(=O)c2cc(-c3ccc(OC)c(OC)c3)on2)cc1", "viability": 116}, {"smiles": "C=CCOc1ccc(/C(O)=C2\\C(=O)C(=O)N(CCOC)C2c2cccnc2)cc1", "note": "(stereo not given)", "viability": 99}, {"smiles": "C=CCN1C(=O)/C(=C2\\SC(N3CCOCC3)=NC2=O)c2cc(Br)ccc21", "viability": 82.5}, {"smiles": "COc1ccccc1Nc1nc2ccccc2[nH]1", "viability": 92}, {"smiles": "Cn1nnnc1SCSc1nnnn1C", "viability": 84}, {"smiles": "CN(CC(=O)Nc1ccc2c(c1)OCCO2)S(=O)(=O)c1ccc(Br)s1", "viability": 90.5}, {"smiles": "CCn1c(=O)n(CC(=O)NCc2ccccc2OC)c(=O)c2ccccc21", "viability": 95}, {"smiles": "O=C1NC(c2ccco2)Nc2ccccc21", "note": "(stereo not given)", "viability": 82.5}, {"smiles": "COCCNC(=O)C(c1ccc(C)o1)N(Cc1ccc(F)cc1)C(=O)Cn1nnc2ccccc21", "note": "(stereo not given)", "viability": 89.5}, {"smiles": "C=CCn1cnc2c(NCc3ccccc3)ncnc21", "viability": 85.5}, {"smiles": "Cc1ccc2cc(CN(CC3CCCO3)S(=O)(=O)c3ccc4c(c3)OCCO4)c(=O)[nH]c2c1C", "note": "(stereo not given)", "viability": 86.5}, {"smiles": "COc1ccccc1C1c2c(oc3ccc(Cl)cc3c2=O)C(=O)N1c1cc(C)on1", "note": "(stereo not given)", "viability": 86.5}, {"smiles": "CC(C)=CC/C=C1\\CCC(C(=O)O)C(C(=O)O)C1", "note": "(stereo not given)", "viability": 114}, {"smiles": "COCCOC(=O)c1c(C)oc2ccc(NS(=O)(=O)c3ccc(F)cc3)cc12", "viability": 85.5}, {"smiles": "Cc1ccc(C)c(N2CCN(C(=O)CCCn3c(=S)[nH]c4cc5c(cc4c3=O)OCO5)CC2)c1", "viability": 73.5}, {"smiles": "CCC(C)N=C1SCC(C)(/C=N/O)S1", "note": "(stereo not given)", "viability": 97}, {"smiles": "CCSc1nc2ccccc2n1CC(N)=O", "viability": 102}, {"smiles": "C=CCn1c(SCC(=O)NC2CCCCC2)nnc1-c1sc(N)nc1C", "viability": 99.5}]}, {"target": "Receptor tyrosine-protein kinase erbB-2 (Homo sapiens) (UniProt P04626)", "sequence (P04626 whole entry, looked up)": "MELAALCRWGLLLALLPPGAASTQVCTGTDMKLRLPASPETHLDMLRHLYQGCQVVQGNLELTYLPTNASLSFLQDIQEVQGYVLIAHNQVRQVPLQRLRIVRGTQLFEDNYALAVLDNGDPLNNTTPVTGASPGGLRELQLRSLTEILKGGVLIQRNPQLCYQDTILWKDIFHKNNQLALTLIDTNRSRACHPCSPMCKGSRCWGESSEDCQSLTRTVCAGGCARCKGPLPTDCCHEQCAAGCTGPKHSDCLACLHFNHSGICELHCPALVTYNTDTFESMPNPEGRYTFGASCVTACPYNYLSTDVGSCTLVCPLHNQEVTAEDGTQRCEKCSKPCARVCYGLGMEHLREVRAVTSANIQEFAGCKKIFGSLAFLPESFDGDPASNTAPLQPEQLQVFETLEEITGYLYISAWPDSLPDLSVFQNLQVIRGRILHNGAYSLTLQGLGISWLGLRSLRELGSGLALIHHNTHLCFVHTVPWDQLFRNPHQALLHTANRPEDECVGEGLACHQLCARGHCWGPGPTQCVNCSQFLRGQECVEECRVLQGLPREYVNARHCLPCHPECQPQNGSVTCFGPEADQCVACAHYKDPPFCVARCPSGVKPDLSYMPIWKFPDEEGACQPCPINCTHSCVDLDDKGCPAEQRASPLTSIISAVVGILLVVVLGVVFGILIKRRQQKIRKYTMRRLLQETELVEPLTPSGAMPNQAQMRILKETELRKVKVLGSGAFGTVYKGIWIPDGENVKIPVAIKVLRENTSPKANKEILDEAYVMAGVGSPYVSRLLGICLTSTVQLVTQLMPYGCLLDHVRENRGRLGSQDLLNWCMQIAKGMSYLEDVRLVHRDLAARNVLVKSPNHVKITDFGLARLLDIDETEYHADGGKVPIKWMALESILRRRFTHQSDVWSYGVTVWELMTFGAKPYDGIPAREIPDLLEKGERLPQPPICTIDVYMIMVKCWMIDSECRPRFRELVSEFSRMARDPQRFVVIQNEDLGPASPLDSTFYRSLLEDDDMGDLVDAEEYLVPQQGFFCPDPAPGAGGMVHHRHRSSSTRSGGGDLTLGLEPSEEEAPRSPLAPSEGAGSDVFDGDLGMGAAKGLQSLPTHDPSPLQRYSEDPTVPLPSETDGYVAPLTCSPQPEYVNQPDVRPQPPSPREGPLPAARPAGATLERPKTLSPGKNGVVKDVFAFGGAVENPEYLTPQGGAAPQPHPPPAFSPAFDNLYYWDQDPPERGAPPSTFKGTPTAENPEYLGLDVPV", "experiment": "Her2 expression decrease, cell viability multiplex – SKBR3 breast tumor cells, AlphaScreen, ATP viability, primary screen (AID 461)", "details": "18-24 h, at 10 µM, stronger effect = lower value", "values": [{"smiles": "CCn1c(=O)cc(SCC(=O)Nc2cccnc2)c2ccccc21", "Her2 level": "89.5% (inactive)"}, {"smiles": "c1ccc2c(c1)CNc1ccccc1C2", "Her2 level": "90.5% (inactive)"}, {"smiles": "O=C(Nc1cccc(C(F)(F)F)c1)c1ccco1", "Her2 level": "79.5% (inactive)"}, {"smiles": "CCC(c1nnc(SCC(=O)NCC2CCCO2)n1Cc1ccccc1)N(C)C", "note": "(stereo not given)", "Her2 level": "98% (inactive)"}, {"smiles": "COC(=O)c1cc(Br)c(=O)n(-c2ccc(OC)cc2)c1", "Her2 level": "93.5% (inactive)"}, {"smiles": "COc1cccc(OCc2nc3ccccc3[nH]2)c1", "Her2 level": "110% (inactive)"}, {"smiles": "O=c1c2c(-c3ccccc3)csc2nc2n1CCC2", "Her2 level": "99% (inactive)"}, {"smiles": "COc1cccc(C(=O)CN2CCC(NC(=O)NC3CCCCC3)CC2)c1", "Her2 level": "101% (inactive)"}, {"smiles": "COc1ccc(OC)c(C(=O)COC(=O)c2cc(C)oc2C)c1", "Her2 level": "71% (inactive)"}, {"smiles": "O=C(Nc1ccccc1C(=O)N1CCN(c2ccccc2)CC1)c1ccco1", "Her2 level": "101% (inactive)"}, {"smiles": "Cc1ccc(C(c2nnnn2CCC(C)C)N2CCN(C)CC2)cc1", "note": "(stereo not given)", "Her2 level": "84% (inactive)"}, {"smiles": "COC(=O)C(C)Oc1ccc2c3c(c(=O)oc2c1)CCCCC3", "note": "(stereo not given)", "Her2 level": "94.5% (inactive)"}, {"smiles": "COc1ccccc1N1CCN(C(=O)c2ccc(S(=O)(=O)N3CCCCCC3)cc2)CC1", "Her2 level": "98.5% (inactive)"}, {"smiles": "COc1ccc(CCNC(=O)CC2COc3ccccc3O2)cc1OC", "note": "(stereo not given)", "Her2 level": "93% (inactive)"}, {"smiles": "Cc1cccc(-c2noc(CCC(=O)Nc3ccccc3)n2)c1", "Her2 level": "93% (inactive)"}, {"smiles": "C=CCn1c(=O)/c(=C/c2ccc(O)cc2)s/c1=C(/C#N)c1nnc2n1CCCCC2", "Her2 level": "103% (inactive)"}, {"smiles": "O=C(NCCCNC1CCCCC1)c1ccc(/C=N/O)nc1", "Her2 level": "96% (inactive)"}, {"smiles": "O=C(CSc1nnnn1-c1ccccc1)c1cc2ccccc2oc1=O", "Her2 level": "102% (inactive)"}, {"smiles": "Cc1ccc(Nc2nc(N)nc(CN3CCCCCC3)n2)cc1", "Her2 level": "73.5% (inactive)"}, {"smiles": "c1cncc(-c2nnc(-c3ccco3)o2)c1", "Her2 level": "114% (inactive)"}, {"smiles": "COc1ccc(OC)c(C2=NOC(C(=O)NCCN3CCOCC3)C2)c1", "note": "(stereo not given)", "Her2 level": "89.5% (inactive)"}, {"smiles": "C/C(=N\\O)C(C)/[N+]([O-])=C/c1nc(C)c(C)n1O", "note": "(stereo not given)", "Her2 level": "109% (inactive)"}, {"smiles": "COc1ccc(CNC(=O)c2cc(-c3ccc(OC)c(OC)c3)on2)cc1", "Her2 level": "88.5% (inactive)"}, {"smiles": "C=CCOc1ccc(/C(O)=C2\\C(=O)C(=O)N(CCOC)C2c2cccnc2)cc1", "note": "(stereo not given)", "Her2 level": "94.5% (inactive)"}, {"smiles": "C=CCN1C(=O)/C(=C2\\SC(N3CCOCC3)=NC2=O)c2cc(Br)ccc21", "Her2 level": "84.5% (inactive)"}, {"smiles": "COc1ccccc1Nc1nc2ccccc2[nH]1", "Her2 level": "93.5% (inactive)"}, {"smiles": "Cn1nnnc1SCSc1nnnn1C", "Her2 level": "83% (inactive)"}, {"smiles": "CN(CC(=O)Nc1ccc2c(c1)OCCO2)S(=O)(=O)c1ccc(Br)s1", "Her2 level": "94.5% (inactive)"}, {"smiles": "CCn1c(=O)n(CC(=O)NCc2ccccc2OC)c(=O)c2ccccc21", "Her2 level": "84% (inactive)"}, {"smiles": "O=C1NC(c2ccco2)Nc2ccccc21", "note": "(stereo not given)", "Her2 level": "85.5% (inactive)"}, {"smiles": "COCCNC(=O)C(c1ccc(C)o1)N(Cc1ccc(F)cc1)C(=O)Cn1nnc2ccccc21", "note": "(stereo not given)", "Her2 level": "95% (inactive)"}, {"smiles": "C=CCn1cnc2c(NCc3ccccc3)ncnc21", "Her2 level": "94% (inactive)"}, {"smiles": "Cc1ccc2cc(CN(CC3CCCO3)S(=O)(=O)c3ccc4c(c3)OCCO4)c(=O)[nH]c2c1C", "note": "(stereo not given)", "Her2 level": "80% (inactive)"}, {"smiles": "COc1ccccc1C1c2c(oc3ccc(Cl)cc3c2=O)C(=O)N1c1cc(C)on1", "note": "(stereo not given)", "Her2 level": "82.5% (inactive)"}, {"smiles": "CC(C)=CC/C=C1\\CCC(C(=O)O)C(C(=O)O)C1", "note": "(stereo not given)", "Her2 level": "104% (inactive)"}, {"smiles": "COCCOC(=O)c1c(C)oc2ccc(NS(=O)(=O)c3ccc(F)cc3)cc12", "Her2 level": "90.5% (inactive)"}, {"smiles": "Cc1ccc(C)c(N2CCN(C(=O)CCCn3c(=S)[nH]c4cc5c(cc4c3=O)OCO5)CC2)c1", "Her2 level": "88.5% (inactive)"}, {"smiles": "CCC(C)N=C1SCC(C)(/C=N/O)S1", "note": "(stereo not given)", "Her2 level": "88.5% (inactive)"}, {"smiles": "CCSc1nc2ccccc2n1CC(N)=O", "Her2 level": "81% (inactive)"}, {"smiles": "C=CCn1c(SCC(=O)NC2CCCCC2)nnc1-c1sc(N)nc1C", "Her2 level": "102% (inactive)"}]}]}
